# Compounds with a hit are over-represented: about 3.3% of the library has one in this group of screens.
# Smad3 FoxH1 inh: inhibitors of human Smad3 transcription factor binding; AID 630; P84022; 88,000 compounds, 0.29% hits; inhibition, % at 25 µM; TR-FRET Smad3/Dy647-FoxH1 peptide binding, europium anti-His;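 active = compounds that reduce the energy-transfer binding signal between the protein and its labelled peptide by more than half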;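 note: 0% = Smad3 plus labelled peptide maximal FRET and 100% = peptide-only background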
# Target sequence (P84022 whole entry, looked up): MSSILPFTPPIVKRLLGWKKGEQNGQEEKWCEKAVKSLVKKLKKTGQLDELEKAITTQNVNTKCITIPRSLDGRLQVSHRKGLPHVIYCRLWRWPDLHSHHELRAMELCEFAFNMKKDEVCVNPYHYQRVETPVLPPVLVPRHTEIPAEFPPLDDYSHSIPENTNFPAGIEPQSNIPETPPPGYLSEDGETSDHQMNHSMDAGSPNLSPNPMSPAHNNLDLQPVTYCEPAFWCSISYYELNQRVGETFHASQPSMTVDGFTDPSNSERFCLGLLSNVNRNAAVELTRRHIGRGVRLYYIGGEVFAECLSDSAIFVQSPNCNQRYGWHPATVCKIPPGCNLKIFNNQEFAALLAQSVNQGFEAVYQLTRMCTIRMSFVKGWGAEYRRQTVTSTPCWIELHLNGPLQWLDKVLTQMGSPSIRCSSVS
# ERa coact pot: ER-alpha (human) coactivator binding potentiation. 86,000 compounds, 1.3% hits. TR-FRET ERalpha-LBD/SRC-Cy5 coactivator binding, 2 h; 100 = basal binding, no effect. coactivator binding (% of control), % at 25.6 µM. P03372; in the data active = activity above about 200%;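 note: binding measured in presence of low estradiol as agonist stimulus; 0% = peptide alone without receptor and 100% = receptor with peptide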
# ERb SRC1 inh: blocks coactivator binding to human estrogen receptor beta; Q92731; 86,000 compounds, 1.3% hits; inhibition, % at 25.6 µM; TR-FRET ER-beta LBD / SRC1-Cy5 peptide binding; receptor agonist-loaded with 1 µM estradiol; AID 633;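 active = compounds whose percent inhibition of the receptor-coactivator binding signal exceeds about 50% in the single-dose screen, limit read from the data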;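 note: 0% = receptor plus peptide wells without compound and 100% = peptide-only wells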
# ERa SRC1 inh: blocks coactivator binding to human estrogen receptor alpha | P03372 | inhibition, % at 25.6 µM | 86,000 compounds, 1.7% hits | TR-FRET ER-alpha LBD / SRC-1 peptide, estradiol-bound; in the data active = inhibition above about 50%;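 note: 0% = receptor plus peptide control and 100% = peptide only without receptor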
# FAK blocker: FAK (human) kinase inhibition. AID 727. inhibition, %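 (tested at 7 µM)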. Q05397. biochemical FAK kinase activity assay. 97,000 compounds, 0.84% hits; in the data active = inhibition above about 19%;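 note: 0% = DMSO and 100% = reference compound high control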
# An asterisk follows results filed as active; nt = no result shown; [ ] = another dose, or the depositor's remark.
SMILES,Smad3 FoxH1 inh,ERa coact pot,ERb SRC1 inh,ERa SRC1 inh,FAK blocker
CCn1c2ccccc2c2nnc(SCc3ccccc3)nc21,-24,90,22,56*[fluorescence artefact?],nt
NC1=C(O)C(=O)[C@H](c2c[nH]c3ccc(OCc4ccccc4)cc23)O1,10,nt,nt,nt,nt
COc1ccccc1Cn1c(=O)c2ccccc2n2c(SCc3csc(C)n3)nnc12,-3,125,1,1,nt
O=C(CSc1nnc(-c2ccccc2)c(-c2ccccc2)n1)NCc1ccco1,3,98,-1,-9,-1
Cc1cc(-c2cc(C)c(O)c(C(C)(C)C)c2)cc(C(C)(C)C)c1O,63*,nt,nt,nt,nt
O=C(O)C1C2CCC(O2)C1C(=O)Nc1cccc(F)c1 (stereo not given),nt,nt,nt,nt,-1
CCOC(=O)c1c(C)c(C)n2c1NC(=O)C2,9,nt,nt,nt,nt
CC(=O)[C@]1(O)CC[C@@H]2[C@H]3C[C@@H](C)C4=CC(=O)CC[C@@]4(C)[C@@H]3[C@@H](O)C[C@]21C,34,nt,nt,nt,nt
O=C(O)[C@@H](c1ccccc1)N1Cc2ccccc2C1=O,5,597*[fluorescence artefact?],17,-18,-2
CCCn1c(=O)c(C(=O)Nc2ccccc2C(=O)OCC)c(O)c2ccccc21,3,91,-16,-12,nt
O=S(=O)(NCc1csc(-c2cccnc2)n1)c1cccs1,8,45,39,71*,nt
CCC1=C(C[C@H]2NCCc3ccccc32)C[C@H]2c3cc(OC)c(OC)cc3CCN2C1,5,nt,nt,nt,nt
CCOC(=O)c1cnc(-n2cc(C)cn2)nc1NCc1ccc2c(c1)OCO2,2,100,32,65*[fluorescence artefact?],7
Cc1noc(C)c1S(=O)(=O)N(CC(=O)O)c1ccc2c(c1)OCO2,-1,60,54*,41,-2
O=c1c2cc(N3CCOCC3)ccc2[nH]c(=S)n1CCN1CCCC1,2,84,15,29,nt
Cc1ccc(S(=O)(=O)NC(=O)OC23COCN2COC3)cc1,21,nt,nt,nt,nt
Cc1nc(SCC(=O)c2ccccc2)c(C#N)c(-c2ccco2)c1C(=O)NCc1ccco1,3,236*,19,18,nt
Cn1c2ccccc2c2nnc(SCc3ccc4nonc4c3)nc21,5,77,29,55*[fluorescence artefact?],-6
O=c1c2cc(N3CCOCC3)ccc2[nH]c(=S)n1CCCN1CCCCCC1,9,49,50,75*[fluorescence artefact?],nt
COC(=O)Nc1nnc(-c2ccccc2Cl)s1,6,112,2,1,8
O=c1[nH]c(=S)c2[nH]c(=O)n(-c3ccccc3)c2[nH]1,40,nt,nt,nt,nt
CCOC(=O)Cn1c2ccccc2c2nc3ccccc3nc21,18,77,13,48,4
O=S(=O)(c1ccc2ccccc2c1)N1CCN(S(=O)(=O)c2ccc3ccccc3c2)CC1,91*,nt,nt,nt,nt
CCc1ccc(-c2nc(C(N)=O)c3[nH]c(=O)n(-c4ccccc4OC)c3n2)cc1,-9,300*[fluorescence artefact?],12,20,-2
COc1ccc(-c2noc(CCC(=O)N3CCN(c4cccc(C(F)(F)F)c4)CC3)n2)cc1,8,99,51*,-11,4
SMILES,Smad3 FoxH1 inh,ERa coact pot,ERb SRC1 inh,ERa SRC1 inh,FAK blocker
CC(C)COC(=O)c1nnsc1NC(=O)Nc1ccccc1,6,113,61*,64*[fluorescence artefact?],9
O=S(=O)(O)n1ccnc1 (tested in a mixture with another compound),2,nt,nt,nt,nt
O=C(Nc1ccc(Nc2ccc3c(c2)C(=O)c2ccccc2C3=O)c2c1C(=O)c1ccccc1C2=O)c1ccccc1,24,nt,nt,nt,nt
Cc1oc(-c2ccccc2F)nc1CS(=O)(=O)CC(=O)NCCCc1ccccc1,-3,110,11,0,nt
CC1Cc2ccccc2N1C(=O)CSc1nnc(NC(=O)Cc2cccs2)s1 (stereo not given),11,56,47,62*,7
COc1ccc(C)c2sc(NC(=O)C3=COCCO3)nc12,-3,104,-4,93*[fluorescence artefact?],4
COc1cc2c(=O)n(Cc3ccco3)c(=O)n(CC(=O)c3cccc(Br)c3)c2cc1OC,-18,283*[fluorescence artefact?],16,25,-4
O=C(Cn1cnc2sc(-c3ccccc3)cc2c1=O)NCCc1ccccc1,21,213*[fluorescence artefact?],37,43,-1
CSc1nnc(Cc2sc(-c3ccccc3)nc2-c2ccccc2)o1,9,98,-5,6,2
CCC(C)n1c(=O)c(C(=O)Nc2ccccc2S(N)(=O)=O)c(O)c2ccccc21 (stereo not given),4,208*,29,35,nt
O=C(O)C[C@@H](C(=O)O)c1ccccc1[N+](=O)[O-],48,nt,nt,nt,nt
O=S(=O)(NCCc1csc(-c2cccnc2)n1)c1cccs1,nt,nt,nt,nt,4
CCOC(=O)c1c(NC(=S)NC(=O)c2cnn(CC)c2)sc2c1CCC(C)C2 (stereo not given),nt,nt,nt,nt,1
CCOc1cc(N2CCOCC2)c(OCC)cc1NC(=O)COc1ncnc2ccccc12,3,93,-5,-4,1
O=C(Nc1cccc(-c2cnc3ccccc3n2)c1)c1ccco1,6,107,-14,-21,5
Cc1ccccc1NC(=O)CSc1nnc(-c2ccco2)c(-c2ccco2)n1,6,58,72*,71*,15
CCOc1ccc(N2CSC3=C(C#N)C(c4ccco4)CC(=O)N3C2)cc1 (stereo not given),10,94,52*,51*,-1
COc1cc(-c2nc(-c3cccc(C)c3)no2)cc(OC)c1OC,-4,129,18,-6,1
CC(C)OC(=O)CSc1nnc(-c2ccc(C(C)(C)C)cc2)n1N,7,111,-2,98*[fluorescence artefact?],-4
CN1CCN(CCCN)CC1,-5,nt,nt,nt,nt
O=C(/C(=C/c1ccc(Cl)cc1)c1nc2ccccc2[nH]1)c1cccs1,nt,nt,nt,nt,4
CCOC(=O)Cn1c(C(F)(F)F)nc2nc(Cl)c(Cl)nc21,56*,nt,nt,nt,nt
CN(c1ccc(C(=O)NCc2ccc3c(c2)OCO3)cc1)S(C)(=O)=O,3,101,81*[fluorescence artefact?],-2,3
Cc1ccc(C(C)C)c(OCC(=O)OCc2c(C)noc2C)c1,-10,134,51*[fluorescence artefact?],-5,-7
C[C@H](CCC(=O)O)[C@H]1CC[C@H]2[C@@H]3[C@@H](O)C[C@H]4C[C@@H](O)CC[C@]4(C)[C@H]3C[C@@H](O)[C@]12C,12,nt,nt,nt,nt
SMILES,Smad3 FoxH1 inh,ERa coact pot,ERb SRC1 inh,ERa SRC1 inh,FAK blocker
COc1ccc(-c2c3c(nc4sc(C(=O)Nc5ccccc5)c(N)c24)CCC3)cc1,6,185,24,68*[fluorescence artefact?],0
COc1nc(Nc2nc3ccccc3c(=O)[nH]2)nc2ccc(C)cc12,40,147,53*[fluorescence artefact?],74*[fluorescence artefact?],nt
N#Cc1c(NCCCO)nc(-c2ccco2)c2c1CCCC2,7,95,2,8,-1
CC(=O)C1=C(O)C(=O)N(c2nnn(C)n2)C1c1cccs1 (stereo not given),6,134,79*[fluorescence artefact?],-3,-7
Cc1sc2ncn(CC(=O)NCCc3ccccc3)c(=O)c2c1C,7,101,18,15,-2
Cn1c(SCC(=O)Nc2ccccc2)nnc1-c1ccc(NC(=O)CCc2ccccc2)cc1,-8,99,76*[fluorescence artefact?],-1,-1
COc1cc(/C=C/C(=O)CC(=O)/C=C/c2ccc(O)c(OC)c2)ccc1O,-17,33,60*[fluorescence artefact?],38,nt
CCC(C)C(NC(=O)c1ccccc1NC(=O)c1ccco1)C(=O)NC1CCCCC1 (stereo not given),4,87,21,56*[fluorescence artefact?],nt

# Screening results as filed in PubChem BioAssay.
